Where “and” joins values, the source holds several entries; their conditions need not be identical. Identical values can stand only once. Results filed as inconclusive are left out. Values without a mark were called inactive. Calls of active or inactive are those of the source. Calls come from the whole dose curve.
assay: qHTS assay for small molecule agonists of the p53 signaling pathway (AID 651631); details: HCT-116 p53RE-bla reporter, beta-lactamase FRET ratio, 16 h; series mostly up to 73.3 µM; activation: at the top concentration; note: nearly all actives have a fitted effect of over 15% in size
From the text: U.S. Tox21 Program National Center for Advancing Translational Sciences [NCATS] NIH Chemical Genomics Center [NCGC] U.S. Environmental Protection Agency [EPA] National Institutes of Environmental Health Sciences [NIEHS] National Toxicology Program [NTP] U.S. Food and Drug Administration [FDA] Tox21 Assay Overview: p53, a tumor suppressor protein, is activated following cellular insult, including DNA damage and other cellular stresses. The activation of p53 regulates cell fate by inducing DNA repair, cell cycle arrest, apoptosis, or cellular senescence. The activation of p53, therefore, is a good indicator of DNA damage and other cellular stresses. The CellSensor p53RE-bla HCT-116 cell line (Invitrogen) contains a stably integrated beta-lactamase reporter gene under control of the p53 response elements. The activation of the reporter gene under culture conditions can be detected by fluorescence intensity. This cell line was used to screen the Tox21 compound library in a 1536-well plate format and to identify agonists that activate the p53 signaling pathway.
Tox21 Assay Protocol Summary: The p53RE-bla cells were dispensed at 4,000 cells/5 ul/well in 1536-well black wall/clear bottom plates using a Multidrop dispenser. After the assay plates were incubated at a 37 C/5% CO2 incubator for 5 hours, 23 nL of compounds dissolved in DMSO, positive controls or DMSO only was transferred to the assay plate by a pin tool. The plates were incubated at 37 C for 16 hours. After 1 uL of LiveBLAzerTM B/G FRET substrate was added using a Flying Reagent Dispenser, the plates were incubated at room temperature for 2 hours, and fluorescence intensity was measured by an Envision plate reader.
% is set by controls: 0 for no effect and ±100 for the full control effect; potency is the fitted concentration of half-maximal effect.

With `Cc1c(Cl)cccc1Nc1ccccc1C(=O)O` the Potency was 21.1 µM (active).
For `CC(=O)Nc1ccn(C2COC(COC(=O)c3ccccc3)O2)c(=O)n1` (stereo not given), the Potency was 3.76 µM (active).
In the case of `Nc1nc(Cl)nc2c1ncn2[C@H]1C[C@H](O)[C@@H](CO)O1`, the Potency is reported as 841 nM (active) and 341 nM (active).
With `Cc1ccc2c(Cl)cc(Cl)c(O)c2n1` the Potency was 2.37 µM (active).

Going from `CC1(C)[C@@H]2CC[C@]3(C2)[C@@H]1C(=O)CCC3(C)C` to `CCC(=O)O[C@@H]1C[C@H]2CC[C@]1(C)C2(C)C`, the “activation” value rises from -2.3% to -0.28%.

First: O=C1c2ccccc2C(=O)C1c1ccc2ccccc2n1
Second: O=C(Nc1ccc2c(c1)Cc1ccccc1-2)C(F)(F)F
The “activation” value of the first is lower: 2.75% for the first, 4.57% for the second.

Going from `Cc1cc(N)n(-c2ccccc2)n1` to `CC(C)C/C=C(\C=O)c1ccccc1`, the “activation” value falls from -2.27% to -4.23%.

First: CCCCCCCCCC(C)C=O (stereo not given)
Second: CCCCCCCCCCCCSC#N
The “activation” value of the first is higher: -3.5% for the first, -5% for the second.

Compared with `CC(=O)S[C@H](C(=O)N[C@H]1Cc2ccccc2[C@H]2CCC[C@@H](C(=O)O)N2C1=O)C(C)C`, `CCc1ccc(C(=O)C(C)CN2CCCCC2)cc1` (stereo not given) is lower in “activation” value: 2.7% for the first, -3.35% for the second.

Going from `CCCOC(C)=O` to `CCC(CC)C(=O)O`, the “activation” value rises from -3.07% to 0.5%.

Compared with `O=[N+]([O-])c1cccc(I)c1`, `Cc1c(Cl)cccc1[N+](=O)[O-]` is higher in “activation” value: 2.33% for the first, 3.77% for the second.

First: C=C(C)C(=O)OCCCCCCCCCCOC(=O)C(=C)C
Second: CC(C)CCCCCCCOC(=O)c1ccc(C(=O)OCCCCCCCC(C)C)c(C(=O)OCCCCCCCC(C)C)c1
The “activation” value of the first is higher: -2.6% for the first, -3.19% for the second.

Compared with `CC(CN=Cc1ccccc1O)N=Cc1ccccc1O` (stereo not given), `O=C(O)c1ccccc1-n1cc(C(=O)O)c(=O)c2cc(Nc3c(F)cc(F)cc3Cl)c(Cl)cc21` is higher in “activation” value: -0.77% for the first, 2.03% for the second.

First: CC1(C)CC(=O)CC(C)(C)N1
Second: CS(C)=O
The “activation” value of the first is higher: -2.31% for the first, -2.39% for the second.

Compared with `C[Si](C)(C)O[Si](C)(C)O[Si](C)(C)C`, `CO[C@@H]1[C@@H](O[C@@H]2O[C@H](C)[C@@H](O[C@H]3C[C@@](C)(O)[C@@H](O)[C@H](C)O3)[C@H](N(C)C)[C@H]2O)[C@@H](CC=O)C[C@@H](C)[C@@H](O[C@@H]2CC[C@H](N(C)C)[C@@H](C)O2)/C=C/C=C/C[C@@H](C)OC(=O)C[C@H]1OC(C)=O` is lower in “activation” value: 1.52% for the first, -3.28% for the second.

Going from `CCCCOc1ccc(N)cc1` to `Cc1cc(SC2=C(O)C[C@@](CCc3ccc(N)cc3)(C(C)C)OC2=O)c(C(C)(C)C)cc1CO`, the “activation” value rises from -3.04% to 1.92%.

Compared with `O=S(=O)(O)c1cc(Cl)c(Cl)cc1Cl`, `C[C@H](CN1CCCC1)C(=O)c1ccc(C(F)(F)F)cc1` is lower in “activation” value: -1.97% for the first, -2.31% for the second.

In the case of `CC(C)CCCCCOC(=O)CS`, the “activation” value is reported as -2.73%.

Going from `CC(=O)Nc1cccc(N)c1` to `COc1ccc(C(=O)Nc2ccccc2)cc1[N+](=O)[O-]`, the “activation” value falls from 2.38% [at 95.1 µM] to 1.93% [at 95.1 µM].

First: CC(O)C(C)O (stereo not given)
Second: COC(=O)C(C)(C)C
The “activation” value of the first is higher: -1.97% [at 95.1 µM] for the first, -2.13% [at 95.1 µM] for the second.

Compared with `O=C1c2ccccc2C(=O)C1c1ccc2cc(S(=O)(=O)O)cc(S(=O)(=O)O)c2n1`, `NC(=O)c1ccccc1C(N)=O` is higher in “activation” value: -1.88% [at 95.1 µM] for the first, 4.18% [at 95.1 µM] for the second.

For `CC/C=C/CCO`, the “activation” value was 2.11% [at 95.1 µM].

In the case of `CCN(CCCCOC(=O)c1ccc(OC)c(OC)c1)C(C)Cc1ccc(OC)cc1` (stereo not given), the “activation” value is reported as -2.25% [at 34.7 µM].

`CC1=CC(=C(c2ccc(N)cc2)c2ccc(N)cc2)C=CC1=N` gave an activation of -1.72% [at 8.3 µM].

From PubChem BioAssay (Tox21)
